D3 ag – agonists of human D3 dopamine receptor; P35462; D3R DiscoveRx beta-arrestin cells, luminescence, 90 min; max activation, %; 410,000 tested, 0.58% active; in the data active = max activation above about 30%; note: 0% is about no effect
Target sequence (P35462 whole entry, looked up): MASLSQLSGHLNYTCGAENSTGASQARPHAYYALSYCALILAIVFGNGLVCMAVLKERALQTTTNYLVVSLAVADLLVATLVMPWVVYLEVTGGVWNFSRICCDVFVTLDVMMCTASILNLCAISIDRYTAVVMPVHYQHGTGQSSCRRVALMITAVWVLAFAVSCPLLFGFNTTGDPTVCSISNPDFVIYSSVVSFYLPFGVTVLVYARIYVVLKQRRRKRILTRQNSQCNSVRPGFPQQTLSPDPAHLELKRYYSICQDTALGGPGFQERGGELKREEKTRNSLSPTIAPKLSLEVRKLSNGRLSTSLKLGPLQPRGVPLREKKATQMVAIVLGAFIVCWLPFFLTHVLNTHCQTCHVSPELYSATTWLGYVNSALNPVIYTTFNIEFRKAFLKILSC
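Agonist mode: compounds and dopamine controls were applied to plated cells for 90 min at 37 degrees C after an overnight attachment at 1500 cells/well. Luminescent read-out followed 30 - 60 minutes at room temperature with DiscoveRx detection reagent.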
D1 antagonist – human D1 dopamine receptor antagonism | P21728 | 360,000 tested, 3.2% active | HEK293 TREx D1 cells, calcium flux, dopamine EC80; hits give low values | AID 504652 | activity change, negative = inhibition, % at 10 µM; in the data active = activity change below about -30%; note: % is set by controls: 0 for no effect and ±100 for the full control effect
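Kinetic fluorescence of a calcium dye serves as the read-out. D1-expressing Hek293 Trex cells, induced overnight at 30 C, are exposed to compound for 180 s before an EC80 dopamine addition, then read 180 s further.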
D1 potentiator – human D1 dopamine receptor positive modulation; P21728; 360,000 tested, 0.036% active; HEK293 TREx D1 cells, calcium flux, dopamine EC20 potentiation; potentiation, % at 10 µM; in the data active = potentiation above about 30%; note: 0% is about no effect
ERG Ets-DNA blk – blocks human ERG Ets domain binding to DNA; fluorescence polarization, His-ERG Ets domain / labelled DNA; Potency, µM (titrated, usually from 76.9 µM), for the others: top-dose FP activity, negative = inhibition, hits mostly inhibitors; 370,000 tested, 0.028% active; AID 624246; active = well fitted inhibition curve with a large enough effect in the polarisation, with a control signal flat; inconclusive = small, poorly fitted or top-dose-only effect, or effect the other way, or a change in a side signal; inactive = no such curve, though single readings can be large or run the other way; the % refers to the polarisation;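 note: polarization taken with two DNA probes labelled with fluorescein and Texas red; potency is the fitted concentration of half-maximal effect; % of control where 0% means no effect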
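His-tagged ERG Ets domain (1 uM in the protein solution; 300mM KCl, 50mM Tris-HCl, 1mM EDTA, 1mM DTT, pH 7.5) received compound, then a probe mix of 5 nM fluorescein-DNA and 100nM Texas-615-DNA. Fluorescence polarization was read for both dyes.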
DRD3 antagonist – blocks the human D3 dopamine receptor. D3R cells, DiscoveRx beta-arrestin luminescence, antagonist mode; hits give low values. max response, negative = inhibition, %. 360,000 tested, 2.5% active. AID 652054; in the data active = max response below about -50%; inconclusive = no clear call, values can overlap the other calls; note: % is set by controls: 0 for no effect and ±100 for the full control effect
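Cells expressing the human receptor were seeded at 1500 cells/well, incubated overnight at 37 degrees C in 5% CO2, then exposed to library compounds with dopamine controls for 90 minutes at 37 degrees C before luminescent detection.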
D1 agonist – agonists of human D1 dopamine receptor; activation, % at 2 µM; HEK293 T-REx D1 cells, calcium flux, agonist mode; AID 504660; 360,000 tested, 1% active; P21728; in the data active = activation above about 30%; note: 0% is about no effect
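Tetracycline-induced HEK293 TREx D1 cells, force-coupled to calcium signalling, were dye-loaded with a no-wash calcium kit. Compound was pin-added after a 10 s baseline. Fluorescence was read kinetically at 1 cycle/s for 180 s, with calcium rises flagged as agonism.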
Numbers without * were called inactive; ? = inconclusive; . = no result shown; [ ] = remark or other dose. Shown are actives, neighbours in structure and some others; about 6.1% of the full set was active somewhere.

SMILES | D3 ag | D1 antagonist | D1 potentiator | ERG Ets-DNA blk | DRD3 antagonist | D1 agonist
O=C1C(=O)N(CCS(=O)(=O)c2ccccc2)c2ccc(Cl)cc21 | -23 | 1 | -2 | 20% | -75* | -1
CC[C@@]1(C(=O)OC)N[C@H](CN(C)S(=O)(=O)c2ccc(C(C)(C)C)cc2)[C@@H]2C(=O)N(C)C(=O)[C@@H]21 | 41* | . | . | -19% | 29 | .
CN(C)S(=O)(=O)n1cc(/C=C(\NC(=O)c2ccccc2)C(=O)N2CCCCC2)c2ccccc21 | -2 | . | . | . | 39 | .
CCCN(C(=O)CCNC(=O)c1ccc(Cl)cc1)c1c(N)n(Cc2ccccc2)c(=O)[nH]c1=O | 2 | -31* | . | -1% | -6 | 10
O=C1c2ccccc2C(=O)N1CC1CO1 (stereo not given) | 63* | . | . | 1% | -2 | .
C=CCOc1cccc(C2/C(=C(/O)c3ccc(Cl)cc3)C(=O)C(=O)N2CCN2CCOCC2)c1 (stereo not given) | 0 | -4 | 2 | 3% | -56* | 1
CC(C)CNC(=O)CSc1ccc(Cl)cc1 | 11 | -15 | 3 | -2% | 5 | 0
Cc1cc(=O)[nH]c2nnc(SCC(=O)N3CC(C)OC(C)C3)n12 (stereo not given) | 1 | 33 | -4 | 2% | 9 | 3
CCOC(=O)C1CCN(S(=O)(=O)c2cnc[nH]2)CC1 | -3 | -10 | 0 | 6% | 11 | 1
O=c1c(Br)ccc(Br)cc1Br | -31 | . | . | 4% | -114* | .
O=C1c2cc([N+](=O)[O-])cc3cc([N+](=O)[O-])cc(c23)C(=O)N1c1ccccn1 | -40 | 6 | -4 | 64% | -76* | 0
Cc1cccc(CCN2CCN=C2N(C)C)c1 | 10 | 21 | -3 | 2% | -5 | 5
CCOc1cccc2sc(N(CCCN(C)C)C(=O)c3ccc(S(=O)(=O)N(C)Cc4ccccc4)cc3)nc12 | -7 | -48* | 4 | 5% | -22 | 42*
OC(COc1ccccc1Br)CN1CCNCC1 (stereo not given) | -19 | -15 | -9 | -2% | -20 | 2
NC(N)=NCCCC(NC(=O)c1ccccc1)C(=O)Nc1ccc2ccccc2c1 (stereo not given) | -70 | -4 | -3 | -1% | ? | -1
CC1=NC(=O)C(N=Nc2cccc(C(=O)O)c2)N1c1ccccc1 (stereo not given) | -5 | 0 | -3 | 1% | ? | 0
COC1=CC(=O)C=C(OC)C1=O | -93 | . | . | -2% | -121* | .
O=c1[nH]c(=S)[nH]c2c1C(c1cc([N+](=O)[O-])c(N3CCOCC3)cc1N1CCOCC1)O2 (stereo not given) | 0 | 34 | -2 | 4% | -12 | 0
COCCn1c(C)cc(C(=O)CSc2nnc(C)s2)c1C | -5 | -3 | 0 | 4% | -1 | 2
CCCCCCN1CCN(C2CN(C3CCCCC3)S(=O)(=O)C2)CC1 (stereo not given) | -14 | . | . | . | -117* | .
COC(=O)Cn1ccc2cc(S(=O)(=O)N3CCCCCC3)ccc21 | 1 | 8 | -9 | -10% | -5 | 2
COCCCNCCCCOc1ccc(Br)cc1Cl | -8 | -26 | -10 | . | 0 | 20
N#Cc1c(-c2ccccc2Cl)cc(C2CC2)nc1N | 5 | 21 | 7 | 4% | 12 | 99*
CCN1CCN(Cc2ccc(OCc3ccccc3)cc2)CC1 | -15 | -13 | -6 | -1% | ? | 38*
O=C(Nc1ccccc1)Nc1ccc2snnc2c1 | 0 | -52* | -5 | 2% | -14 | 25
SMILES | D3 ag | D1 antagonist | D1 potentiator | ERG Ets-DNA blk | DRD3 antagonist | D1 agonist
Cc1ccc(NC(=O)Cn2cnc3cc([N+](=O)[O-])ccc3c2=O)cc1 | -1 | -13 | 4 | 11% | -5 | 1
CC(C)Oc1ccc2c(=O)c(-c3ccccc3)coc2c1 | 11 | -18 | -2 | 14% | -11 | 2
CC1CN(C(=O)COC(=O)COc2ccc(C#N)cc2)CC(C)O1 (stereo not given) | 2 | -47* | -3 | 2% | -3 | -1
CCn1cc([N+](=O)[O-])c(C(=O)N2N=C(c3ccc(OC)cc3OC)CC2c2ccccc2O)n1 (stereo not given) | -4 | -31* | -2 | -3% | ? | 5
O=c1ccc(OCCOc2ccccc2)nn1-c1ccccc1 | -1 | -3 | -5 | . | 11 | 3
CCOc1cc(CN2CCCC(C(=O)c3cccc(C(F)(F)F)c3)C2)ccc1O (stereo not given) | -16 | -3 | -7 | 1% | -70* | 16
Cc1ccc(S(=O)(=O)c2cc3c(=O)n4ccccc4nc3n(Cc3ccco3)c2=N)cc1 | 0 | -32* | 0 | 0% | -17 | 9
COc1ccc(C[C@H]2CN3C(=NC[C@@H]3Cc3ccccc3)N2CCNC(=O)CCC2CCCCC2)cc1 | -32 | -16 | 2 | 3% | -62* | 3
CCOC(=O)C1(Cc2ccccc2C)CCCN(C(=O)c2ccc(CSC)o2)C1 (stereo not given) | 1 | 1 | -2 | -1% | -15 | 4
CC(=O)Nc1ccc(S(=O)(=O)Nc2nc3ccc([N+](=O)[O-])cc3s2)cc1 | 4 | 7 | -4 | -4% | -12 | 4
O=c1[nH]c(CN2CCN(c3ccccc3)CC2)nc2scc(-c3ccccc3)c12 | 108* | 7 | 1 | 12% | -5 | 0
COC(=O)[C@]1(Cc2ccccc2)N[C@H](CN(C)C(C)=O)[C@@H]2C(=O)N(Cc3ccccc3)C(=O)[C@@H]21 | -33 | . | . | 22% | -53* | .
CC(=O)Nc1ccc(C(=O)NNC(=O)Cc2ccccc2)cc1 | 5 | -1 | -3 | 5% | 4 | 2
O=C(NN1C(=O)C2C3C=CC(O3)C2C1=O)c1cccc(Br)c1 (stereo not given) | 2 | . | -1 | 12% | -9 | 0
CC(=O)N1CCCc2cc(S(=O)(=O)N(C)CC(=O)Nc3ccccc3)ccc21 | -2 | . | . | . | 0 | .
COc1ccc(CNC(=O)c2sc3nc4n(c(=O)c3c2C)CCCC4)cc1 | -2 | -3 | -3 | -1% | . | 71*
CC(/C=N/N1CCN(Cc2ccccc2)CC1)=C\c1ccccc1 | -27 | -7 | -4 | -8% | -25 | 0
CC(=O)Nc1ccc(S(=O)(=O)N2CCN=C2SCc2ccc(F)cc2)cc1 | 3 | -26 | -20 | 14% | 22 | 37*

High-throughput results deposited in PubChem by National Center for Advancing Translational Sciences (NCATS).
